Measured values reported in PubChem BioAssay (EPA / NIEHS).
Inconclusive results are not listed. Calls of active or inactive are those of the source. The calls were made as follows, unless noted: active = hit-call score of the fitted dose curve at least 0.9, where 1 is the maximum; inactive = score below 0.9.

What was measured:
[1] = CCTE_Mundy_HCI_Cortical_NOG_NeuriteCount: CCTE's Neurite Outgrowth Assay in rat cortical cells for Neurite Count, Mundy Lab (AID 2284212);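 also: cells fixed about two days after chemical exposure began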
Outline: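 Neurite number per cell from high-content imaging of betaIII-tubulin immunostaining, with Hoechst nuclear counterstain.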

[2] = CCTE_Mundy_HCI_Cortical_Synap_Neur_Matur_NeuriteLength: CCTE's Synaptogenesis and Neurite Maturation Assay in rat cortical cells for Neurite Length, Mundy Lab (AID 2284214)
Outline: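 Rat primary cortical cultures, AraC added DIV 5, dosed DIV 7 through DIV 12 […]. Fixed, MAP2/synaptophysin immunostained with Hoechst; neurite length by high-content imaging, fitted in positive direction versus DMSO.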

[3] = CCTE_Mundy_HCI_Cortical_Synap_Neur_Matur_NeuriteSpotCountPerNeuron: CCTE's Synaptogenesis and Neurite Maturation Assay in rat cortical cells for Neurite Spot Count per Neuron Count, Mundy Lab (AID 2284215)
Outline: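 Developing rat cortical neurons, with glia suppressed by AraC, are exposed to chemicals from DIV 7 to DIV 12. Automated fluorescence imaging of MAP2-labelled neurites and synaptophysin puncta yields a count per neuron, normalised against DMSO wells.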

[4] = CCTE_Mundy_HCI_Cortical_Synap_Neur_Matur_SynapseCount: CCTE's Synaptogenesis and Neurite Maturation Assay in rat cortical cells for Synapse Count, Mundy Lab (AID 2284218)
Outline: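 Rat primary cortical cultures, AraC at DIV 5, chemical dosing DIV 7 to DIV 12 (288.33 h). Fixed cells stained for MAP2, synaptophysin and Hoechst; synapses per neuron counted by high-content imaging, loss of signal versus DMSO.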

[5] = CCTE_Mundy_HCI_Cortical_Synap_Neur_Matur_NeuriteCount: CCTE's Synaptogenesis and Neurite Maturation Assay in rat cortical cells for Neurite Count, Mundy Lab (AID 2284222);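 also: exposure from day 7 to day 12 in vitro with readout at day 12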
Outline: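 Rat primary cortical cells; AraC added at DIV 5, chemicals dosed with media change at DIV 7 through DIV 12. MAP2/synaptophysin/Hoechst immunostaining, high-content imaging of neurite number; fitted relative to DMSO.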

[6] = CCTE_Mundy_HCI_Cortical_Synap_Neur_Matur_CellBodySpotCount: CCTE's Synaptogenesis and Neurite Maturation Assay in rat cortical cells for Cell Body Spot Count, Mundy Lab (AID 2284223)
Outline: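 Chemicals were applied to AraC-treated rat primary cortical cells at DIV 7 and measured at DIV 12. Fixed cells were labelled for MAP2, synaptophysin and nuclei, and high-content imaging gave cell body synaptophysin spot counts per neuron relative to DMSO.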

[7] = UKN2_HCS_IMR90_cell_viability: Viability Assessment in the University of Konstanz (UKN) Leist Lab Neural Crest Cell Migration Assay in human induced IMR90 Pluripotent Stem Cells (UKN2) (AID 2284233);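 also: viability of neural crest cells differentiated from IMR90 iPSC measured by calcein-AM fluorescence imaging; cells exposed to compound for 24 h after a 24 h migration phase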
Outline: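 Neural crest cells derived from IMR90 iPSC migrate into a stopper-free zone for 24 h in EGF/FGF medium, then are exposed to compound for 24 h. Viability assessed by calcein-AM and Hoechst staining with high-content imaging, fitted bidirectionally versus DMSO.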

[8] = CCTE_Mundy_HCI_Cortical_NOG_NeuronCount: CCTE's Neurite Outgrowth Assay in rat cortical cells for Neuron Count, Mundy Lab (AID 2284236; active = hit-call score of the fitted dose curve at least 0.9, where 1 is the maximum;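 also: neurons counted by imaging betaIII-tubulin and Hoechst stained cortical cells; cells exposed to compound for about 48 hours before fixation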)
Outline: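 Read-out: neuron number by high-content imaging of betaIII-tubulin (Alexa Fluor-488) and Hoechst-labelled rat primary cortical cells.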

[9] = CCTE_Mundy_HCI_Cortical_NOG_BPCount: CCTE's Neurite Outgrowth Assay in rat cortical cells for Branch Point Count, Mundy Lab (AID 2284237)
Outline: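 Measured 50.33 h after dosing, this morphology endpoint uses rat primary cortical cultures labelled for betaIII-tubulin. Branch points are quantified by high-content imaging, with DMSO as negative control and baseline.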

[10] = CCTE_Mundy_HCI_hNP1_Casp3_7: CCTE's Caspase-Glo 3/7 Assay in human neuroprogenitor cells for Apoptosis, Mundy Lab (AID 2284240)
Outline: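 Luminescent caspase-3/7 readout, 26.5 h post-dose, in human neural progenitor cells from WA09 embryonic stem cells. Cells grew 40–44 h at 37 °C, 5% CO2 before chemical addition. Activity analysed as signal increase over DMSO baseline.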

[11] = CCTE_Mundy_HCI_hNP1_CellTiter: CCTE's Cell Titer-Glo 2 Assay in human neuroprogenitor cells for Viability, Mundy Lab (AID 2284241; active = hit-call score of the fitted dose curve at least 0.9, where 1 is the maximum)
Outline: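 Viability read as luminescent ATP content (CellTiter-Glo, 30 min room temperature) twenty-four hours after dosing, relative to DMSO. Cells: WA09-derived hNP1 neuroprogenitors on poly-L-ornithine/laminin, plated 40 to 44 hours before chemical.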

[12] = IUF_NPC2c_oligodendrocyte_migration_120hr: Leibniz Research Institute for Environmental Medicine (IUF) 120-hour Neural Progenitor Cell Migration Assay for Oligodendrocyte Migration (NPC2c) (AID 2284297);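 also: O4-positive oligodendrocyte migration distance divided by radial glia migration distance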
Outline: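 Using fetal brain neural progenitor spheres differentiating in N2 medium at 37C, compounds were present for 120 h. Oligodendrocyte migration distance, normalized to radial glia migration, was measured from imaged O4 staining.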

[13] = IUF_NPC2a_radial_glia_migration_120hr: Leibniz Research Institute for Environmental Medicine (IUF) 120-hour Neural Progenitor Cell Migration Assay for Radial Glia Migration (NPC2a) (AID 2284298)
Outline: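 Exposure of 0.3 mm primary hNPC spheres runs day 0 to 120 h with a half-volume medium change at day 3. Fixed cells get Hoechst staining; high-content analysis of nuclear positions yields radial glia migration distance per well, compared against DMSO controls.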

[14] = IUF_NPC2a_radial_glia_migration_72hr: Leibniz Research Institute for Environmental Medicine (IUF) 72-hour Neural Progenitor Cell Migration Assay for Radial Glia Migration (NPC2a) (AID 2284299)
Outline: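 Human fetal neural progenitor spheres (0.3 mm) plated on poly-D-lysine/laminin in N2 differentiation medium and exposed from day 0 at 7 concentrations; radial glia migration distance from sphere edge measured at 72 h on brightfield images, mean of four directions, vs DMSO.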

[15] = IUF_NPC2b_neuronal_migration_120hr: Leibniz Research Institute for Environmental Medicine (IUF) 120-hour Neural Progenitor Cell Migration Assay for Neuron Migration (NPC2b) (AID 2284300)
Outline: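 Fetal human NPC spheres migrate on PDL/laminin during 120 h compound treatment; neuronal migration distance, glia-normalized, scored versus DMSO control.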

[16] = IUF_NPC3_neuronal_differentiation_120hr: Leibniz Research Institute for Environmental Medicine (IUF) 120-hour Neuronal Differentiation Assay (NPC3) (AID 2284301)
Outline: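 Human fetal (GW 16-19) neural progenitor spheres (0.3 mm) plated on poly-D-lysine/laminin in N2 differentiation medium, exposed 120 h at 37C with half-medium renewal day 3; 7 concentrations. TUBB3+ cells as % of Hoechst nuclei, CNN-identified; DMSO baseline.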

[17] = IUF_NPC2-5_cytotoxicity_72hr: Cytotoxicity Assessment at 72 hours in the Leibniz Research Institute for Environmental Medicine (IUF) Neural Progenitor Cell Migration and Differentiation Assay for Cytotoxicity (NPC2-5) (AID 2284306; active = hit-call score of the fitted dose curve at least 0.9, where 1 is the maximum;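 also: LDH release into supernatant measured by resorufin fluorescence marking membrane damage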)
Outline: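 Human fetal primary neural progenitor spheres (0.3 mm) plated on poly-D-lysine/laminin in N2 differentiation medium, exposed from day 0 at 37C. LDH-dependent resazurin-to-resorufin fluorescence in supernatant at 72 h; 7 concentrations, DMSO at most 0.1%.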

[18] = IUF_NPC2-5_cell_number_120hr: Cell Number Assessment at 120 hours in the Leibniz Research Institute for Environmental Medicine (IUF) Neural Progenitor Cell Migration and Differentiation Assay (NPC2-5) (AID 2284308);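 also: count of Hoechst-stained nuclei in migration zone around plated human neural progenitor spheres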
Outline: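 Seven-point serial dilutions plus solvent control were applied to plated 0.3 mm hNPC spheres at differentiation start, with medium half-replaced at day 3. Nuclei positive for Hoechst in the migration zone were enumerated at 120 h.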

[19] = IUF_NPC2-5_viability_120hr: Viability Assessment at 120 hours in the Leibniz Research Institute for Environmental Medicine (IUF) Neural Progenitor Cell Migration and Differentiation Assay (NPC2-5) (AID 2284312)
Outline: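 Human fetal neural progenitor spheres (0.3 mm) plated on poly-D-lysine/laminin in N2 differentiation medium, exposed 120 h with half-medium refresh at day 3. Viability by alamar blue resazurin fluorescence; 7 concentrations, DMSO max 0.1%.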

[20] = CCTE_Mundy_HCI_iCellGluta_NOG_NeuriteLength: CCTE's Neurite Outgrowth Assay in iCellGluta cells for Neurite Length, Mundy Lab (AID 2284318; active = hit-call score of the fitted dose curve at least 0.9, where 1 is the maximum)
Outline: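 Automated high-content imaging of betaIII-tubulin (Alexa Fluor-488) and Hoechst-stained cells gave neurite length, normalized to the DMSO baseline.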

[21] = IUF_NPC1_cytotoxicity_72hr: Cytotoxicity Assessment at 72 hours in the Leibniz Research Institute for Environmental Medicine (IUF) Neural Progenitor Cell Proliferation Assay (NPC1) (AID 2284332; active = hit-call score of the fitted dose curve at least 0.9, where 1 is the maximum;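 also: rising LDH signal means more cytotoxicity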)
Outline: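 Human fetal neural progenitor spheres (0.3 mm) in EGF/FGF proliferation medium, 37C, exposed 72 h without renewal. LDH release in supernatant read by resorufin fluorescence; gain of signal scored relative to dynamic range.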

[22] = CCTE_Mundy_HCI_iCellGluta_NOG_NeuriteCount: CCTE's Neurite Outgrowth Assay in iCellGluta cells for Neurite Count, Mundy Lab (AID 2284342; active = hit-call score of the fitted dose curve at least 0.9, where 1 is the maximum;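 also: chemical exposure about 48 hours starting 2 hours after plating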)

Measured: outcome

C[C@@H]1CC[C@@H](C(C)(C)O)[C@H](O)C1
inactive: all assays above
